Sfp inh – blocks B. subtilis Sfp PPTase activity; Q9F4F7; Biochemical Sfp PPTase activity, qHTS; Potency, µM, for the others: largest response in the series, negative = inhibition, most hits filed as inhibitors; hit rate 3.5% among 310,000;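 note: the enzyme is Sfp with the accession as filed and its product quenches rhodamine fluorescence; 0% = enzyme reaction without inhibitor and -100% = no enzyme wells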
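Step 1, compound plus 15 nM Sfp-PPTase, 15 min, room temperature. Step 2, add rhodamine-CoA (5 uM) and BHQ-2-YbbR (12.5 uM). Step 3, read 525/598 nm fluorescence at 0 and 30 min.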
PLK1 PBD block – blocks phosphopeptide binding to human PLK1 polo-box domain. AID 720504. hit rate 2.8% among 360,000. Plk1 PBD binding of FITC phosphopeptide, fluorescence polarization. Potency, µM, without a hit: max response, negative = inhibition, usual class: inhibitors. P53350; note: series mostly up to about 57 µM; % is set by controls: 0 for no effect and ±100 for the full control effect; nearly all actives have a fitted effect of over 65% in size
HP1b chromo inh – blocks HP1-beta chromodomain binding to methylated histone tails | P83916 | AlphaScreen HP1-beta / biotin-H3K9me3 peptide binding | Potency, µM (highest dose often 114 µM), for inactives: at the top dose activity change, negative = inhibition, usual class: inhibitors | hit rate 0.56% among 390,000 | AID 540317; note: nearly all actives have a fitted effect of over 70% in size
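HP1-beta protein (50 nM final) preincubated 30 min at room temperature with biotinylated H3(1-18)K9me3 peptide (50 nM) in PBS pH 7.4, 0.01% Tween-20, then compound added for 30 min. AlphaScreen streptavidin donor/nickel chelate acceptor beads (10 ug/mL final), 30 min dark, luminescence read.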
BAZ2B inh – blocks human BAZ2B. Q9UIF8. AlphaScreen BAZ2B-H3K14Ac peptide displacement. Potency, µM (highest dose often 114 µM), without a hit: at the highest dose activity change, negative = inhibition, actives largely listed as inhibitors. hit rate 4.4% among 360,000; note: % is set by controls: 0 for no effect and ±100 for the full control effect; nearly all actives have a fitted effect of over 60% in size
Target sequence (Q9UIF8 whole entry, looked up): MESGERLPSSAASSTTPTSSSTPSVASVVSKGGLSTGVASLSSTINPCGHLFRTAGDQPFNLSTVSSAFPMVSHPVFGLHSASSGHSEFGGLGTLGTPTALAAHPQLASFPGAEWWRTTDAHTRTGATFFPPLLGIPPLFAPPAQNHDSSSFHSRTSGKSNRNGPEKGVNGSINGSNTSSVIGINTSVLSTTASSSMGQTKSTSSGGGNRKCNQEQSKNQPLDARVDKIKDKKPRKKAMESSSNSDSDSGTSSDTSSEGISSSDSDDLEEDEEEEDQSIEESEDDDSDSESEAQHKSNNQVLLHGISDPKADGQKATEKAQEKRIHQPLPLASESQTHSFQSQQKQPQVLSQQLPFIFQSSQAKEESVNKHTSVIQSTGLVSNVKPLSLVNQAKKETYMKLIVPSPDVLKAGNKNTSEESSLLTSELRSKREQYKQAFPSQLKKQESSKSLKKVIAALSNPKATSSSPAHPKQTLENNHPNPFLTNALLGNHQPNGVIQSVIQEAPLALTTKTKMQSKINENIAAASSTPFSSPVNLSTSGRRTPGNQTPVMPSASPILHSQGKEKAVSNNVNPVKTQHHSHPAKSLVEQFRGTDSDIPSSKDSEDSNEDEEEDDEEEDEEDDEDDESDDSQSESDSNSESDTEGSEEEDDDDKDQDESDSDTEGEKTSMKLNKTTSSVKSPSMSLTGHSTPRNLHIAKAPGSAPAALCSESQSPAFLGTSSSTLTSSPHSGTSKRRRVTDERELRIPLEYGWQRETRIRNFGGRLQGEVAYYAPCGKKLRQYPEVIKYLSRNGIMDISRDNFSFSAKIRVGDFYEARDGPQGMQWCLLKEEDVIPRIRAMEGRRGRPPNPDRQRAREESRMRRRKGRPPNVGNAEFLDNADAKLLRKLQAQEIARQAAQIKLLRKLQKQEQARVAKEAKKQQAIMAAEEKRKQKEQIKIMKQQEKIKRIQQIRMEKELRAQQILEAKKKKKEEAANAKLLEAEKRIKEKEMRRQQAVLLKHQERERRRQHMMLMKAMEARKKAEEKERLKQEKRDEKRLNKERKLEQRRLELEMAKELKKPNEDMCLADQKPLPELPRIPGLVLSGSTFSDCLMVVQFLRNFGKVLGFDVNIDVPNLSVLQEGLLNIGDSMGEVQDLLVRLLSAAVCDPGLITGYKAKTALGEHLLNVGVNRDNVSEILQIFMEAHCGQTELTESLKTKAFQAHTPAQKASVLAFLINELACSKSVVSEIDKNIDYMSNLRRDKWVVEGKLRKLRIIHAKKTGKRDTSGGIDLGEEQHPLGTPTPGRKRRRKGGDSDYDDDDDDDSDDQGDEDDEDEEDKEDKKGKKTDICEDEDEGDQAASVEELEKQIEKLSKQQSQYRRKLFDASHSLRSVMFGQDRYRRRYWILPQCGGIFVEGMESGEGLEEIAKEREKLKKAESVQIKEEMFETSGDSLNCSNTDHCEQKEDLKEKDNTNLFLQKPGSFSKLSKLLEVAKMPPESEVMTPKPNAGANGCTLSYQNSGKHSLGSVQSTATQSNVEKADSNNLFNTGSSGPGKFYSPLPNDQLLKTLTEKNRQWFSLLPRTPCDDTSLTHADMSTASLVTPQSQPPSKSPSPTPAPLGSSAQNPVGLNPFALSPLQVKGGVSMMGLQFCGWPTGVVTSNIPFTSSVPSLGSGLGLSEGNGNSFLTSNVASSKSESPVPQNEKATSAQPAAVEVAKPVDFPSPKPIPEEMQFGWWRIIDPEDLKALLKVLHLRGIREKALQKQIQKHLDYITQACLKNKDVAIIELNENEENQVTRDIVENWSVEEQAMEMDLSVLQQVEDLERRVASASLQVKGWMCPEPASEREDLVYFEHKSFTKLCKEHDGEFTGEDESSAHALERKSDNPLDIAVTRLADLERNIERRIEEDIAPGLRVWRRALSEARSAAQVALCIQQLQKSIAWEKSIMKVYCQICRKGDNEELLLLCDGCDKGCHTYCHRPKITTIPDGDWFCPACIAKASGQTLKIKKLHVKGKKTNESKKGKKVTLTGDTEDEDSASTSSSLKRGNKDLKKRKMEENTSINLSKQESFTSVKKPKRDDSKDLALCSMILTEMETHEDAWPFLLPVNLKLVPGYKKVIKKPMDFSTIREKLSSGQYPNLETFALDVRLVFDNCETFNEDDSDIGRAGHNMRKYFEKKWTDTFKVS
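Complex of BAZ2B and biotin-H3K14Ac (50 nM apiece) forms over 30 min at RT, then faces library compounds up to 110 uM for another 30 min; AlphaScreen beads added, 20 min dark incubation, luminescence read.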
JMJD2A Tudor inh – JMJD2A Tudor domain (human) inhibition | AID 504339 | Potency, µM (top dose mostly 114 µM), for inactives: top-dose activity change, negative = inhibition, hits mostly inhibitors | hit rate 4.4% among 390,000 | O75164 | AlphaScreen JMJD2A-Tudor / H3K4me3 peptide binding; note: % is set by controls: 0 for no effect and ±100 for the full control effect; nearly all actives have a fitted effect of over 50% in size
G9a block – G9a (human) methyltransferase inhibition; Potency, µM (top dose mostly 102 µM), without a hit: at the top dose activity, negative = inhibition, hits mostly inhibitors; AID 504332; hit rate 8.8% among 350,000; G9a H3K9 monomethylation, AlphaScreen, 2 h; Q96KQ7; note: % is set by controls: 0 for no effect and ±100 for the full control effect; nearly all actives have a fitted effect of over 75% in size
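Enzyme 20 nM + cpd, 15 min RT; add b-H3K9 pep 500 nM / SAM 20 uM; 2 h RT; anti-H3K9me1 Ab 0.5 ug/mL + SA donor / anti-rabbit acceptor beads 20 ug/mL each, 10 min; AlphaScreen read.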
* marks the source's active call; other numbers are inactive results; ? = inconclusive; nt = no result given; ! = not confirmed by another sample; [ ] = another dose, or the depositor's remark. Sampled rows, rich in hits. Any-hit rate of the full collection: about 12%. Calls come from the whole dose curve; as a rule, active = well fitted curve in the direction sought with a large enough effect; inconclusive = small, poorly fitted or top-dose-only effect, or another doubt; inactive = no such curve, though single readings can be large; an effect the other way counts as inactive or inconclusive. Potency is the fitted concentration of half-maximal effect.

SMILES	Sfp inh	PLK1 PBD block	HP1b chromo inh	BAZ2B inh	JMJD2A Tudor inh	G9a block
CCOc1ccc(NC(=S)C(C#N)=C2N(C)c3ccccc3N2C)cc1	-16%	4%	24%	-31%	0%	32µM*
Cc1cccc(NC(=O)CSc2cc(C(=O)c3nccn3C)c3ccccc3n2)c1	15%	-4%	20%	-6%	?	13µM*
COc1ccc(C(=O)NCCn2cc(SCC(=O)Nc3cccc(C)c3)c3ccccc32)cc1	nt	nt	33%	50µM*	-16%	-31%[59 µM]
CCSCc1nnc(SCC(=O)c2ccc(OC)cc2)n1C	-23%	-11%	2%	0%	50µM*	?
O=[N+]([O-])c1ccc(O)c(/C=N/Nc2ccc(Cl)nn2)c1	-9%	-10%	41%	4µM*	7.9µM*	nt
COC(=O)c1ccc(N=Cc2c(-c3ccccc3)[nH][nH]c2=O)cc1	7%	3%	14%	?	-5%	40µM*
NCCCCCCCCCCNCCCN	30%	nt	nt	nt	nt	nt
CC(C)Oc1cccc(C(=O)N/N=C/c2coc3ccccc3c2=O)c1	9%	?	55%	-1%	-10%	-11%
COc1cc(C(=O)NCC(=O)N/N=C/c2cccnc2)cc(OC)c1OC	19%	-1%	30%	2%	-8%	17%
CCOc1ccc(-n2c(SCc3nc(-c4ccc(C)cc4)no3)nnc2-c2ccncc2)cc1	-14%	-1%	14%	-5%	-36%	79µM*
Cc1ccc(NC(=O)c2cc(NC(=O)c3ccccc3C(=O)O)ccc2N2CCCCC2)cc1	-26%	?	14%	?	-22%	14µM*
Oc1c(Br)cc(Br)cc1CNc1ccccn1	8%	-20%	25%[57 µM]	-3%	14%	16%[12.7 µM]
COc1ccccc1CNC(=O)CCn1cnc2ccccc2c1=O	nt	nt	?	50µM*	56µM*	16µM*
CCOC(=O)NC(=S)Nc1ccc(OC)cc1	18%	0%	58%	0%	-6%	-6%
CSc1cccc(NC(=O)c2cc(S(=O)(=O)N3CCc4ccccc43)cn2C)c1	11%	-3%	47%	-8%	-11%	nt
O=C(CCCN1C(=O)/C(=C/c2ccccc2OC(F)F)SC1=S)Nc1cccnc1	nt	9%	-23%	nt	18µM*	nt
CC(=O)c1c(C(=O)O)[nH]c(C(=O)O)c1C	0%	-18%	5%	?	-18%[11.4 µM]	16µM*
COC(=O)C1=C(C)NC(C)=C(C(=O)NCCCN2CCC(c3ccccc3)(c3ccccc3)CC2)C1c1ccc([N+](=O)[O-])cc1 (stereo not given)	-23%	nt	nt	nt	nt	nt
CC(=O)N1c2ccc(S(=O)(=O)NCCC(=O)NCCc3ccc(C)cc3)cc2CC1C (stereo not given)	-1%	30µM*	12%	-16%	?	2%[59 µM]
CCOC(=O)c1c(-c2ccccc2)csc1NC(=O)c1cc(-c2ccc(F)cc2)on1	nt	nt	-15%	-10%	1%	4µM*
COC(=O)Oc1ccc(/C=N/NC(=O)CN(c2ccccc2Br)S(C)(=O)=O)cc1OC	4%	-2%	13%	-5%	-24%	10%[0.501 µM]
O=C1NC(=O)C(=Cc2ccccc2)N1	nt	1%	35%	nt	-12%	nt
O=C(c1ccco1)N1CCN(C(=O)c2cnn(-c3ccc(Cl)cc3)c2C2CCNCC2)CC1	1%	-12%	38%	-5%	-10%	71µM*
N#Cc1sc2nc(-c3ccccc3)cc(-c3ccco3)c2c1N	79µM*	?	-19%	?	56µM*	8.9µM*
Cc1nn(-c2ccccc2)c2sc(C(=O)Nc3ccc(Cl)cc3Cl)cc12	nt	nt	9%	3%	-22%	-65%[59 µM]
SMILES	Sfp inh	PLK1 PBD block	HP1b chromo inh	BAZ2B inh	JMJD2A Tudor inh	G9a block
COCCNCCCOc1ccc(C(C)(C)c2ccccc2)cc1	16µM*	-6%	?	35µM*	0.79µM*	10µM*
CC(C)(C)c1nnc(NC(=O)c2cc(-c3ccccc3)nc3ccccc23)s1	20µM*	24µM*	-52%	-35%	-33%	?
CCC(=O)N1c2ccccc2NC2=C(C(=O)CC(C)(C)C2)C1c1cccnc1 (stereo not given)	9%	-7%	30%	-8%	-7%	6%
Cn1c(=O)c(-c2cc(F)cc(F)c2)nc2cnc(Nc3ccccc3)nc21	-1%	nt	nt	nt	nt	5%[0.501 µM]
Cc1ccc([C@H]2N[C@]3(CCCN(Cc4ccc(F)cc4)C3=O)[C@H]3C(=O)N(Cc4ccccc4)C(=O)[C@@H]23)cc1	nt	-4%	nt	nt	nt	nt
CC(=O)Nc1sc(NC(=O)c2ccccc2)nc1-c1cccs1	0%	-5%	27%	10%	-9%	5%
Cc1nc2sc(C(=O)Nc3ccccc3)c(N)c2c(C)c1[N+](=O)[O-]	1%	27µM*	?	nt	?	-44%
S=C1NCN(Cc2ccco2)CN1c1cccc2ccccc12	16%	-9%	22%	-23%	-24%	-36%
Cc1[nH]c2ccc(C(=O)NCCCN3CCCCCC3)cc2c1C	-13%	-17%	13%	-34%	?	?
NC(=O)C[C@@H]1N[C@]2(C(=O)Nc3ccccc32)[C@@H]2C(=O)N(c3cc(C(F)(F)F)ccc3Cl)C(=O)[C@H]12	14%	-1%	33%	-2%	-19%	50µM*
N#CC1=C2SCN(Cc3ccco3)CN2C(=O)CC1c1cccc2ccccc12 (stereo not given)	1.4µM*	24µM*	?	?	56µM*	0.89µM*
Cc1ccc(S(=O)(=O)Nc2ccccc2CNc2ncc(Br)cc2Br)cc1	-3%	-1%	31%	2%	-8%	18%[59 µM]
C[C@H](CO)N1C[C@H](C)[C@@H](CN(C)S(=O)(=O)c2ccc(-c3ccccc3)cc2)OCc2cn(nn2)CCCC1=O	nt	7%	nt	nt	nt	nt
CCOc1ccc(NC(=O)c2c(NCc3ccc(C)o3)sc3c2CCC(C)C3)cc1 (stereo not given)	nt	nt	-20%	-33%	?	?
O=C(Nc1ccc(O)c2c(=O)cc(-c3ccccc3Cl)oc12)c1ccc(Cl)c(Cl)c1	79µM*!	-8%	47%	-1%	-10%	-23%[12.7 µM]
CC1CCc2c(sc(NC(=O)COC(=O)c3ccc(NC(=O)CC#N)cc3)c2C#N)C1 (stereo not given)	nt	-2%	14%	6%	-11%	0%
CC(=O)c1c2c3c(cccc3n(C)c1=O)C(=O)c1ccccc1-2	-2%	?	48%	?	-27%	18µM*
O=S(=O)(CS(=O)(=O)Oc1ccccc1)Oc1ccccc1	nt	21µM*	?	nt	-10%	nt
COc1ccc(S(=O)(=O)n2cnc3ccccc32)cc1OC	7%	1%	37%	-7%	14%	71µM*
COc1ccc(N2CCN(C(=O)CCc3c(C)nn(-c4ccc(N5CCCC5)nn4)c3C)CC2)cc1	nt	nt	24%	?	-26%	-1%[59 µM]
CCN1CCN(c2ccc(NC(=O)Cc3ccccc3)cc2)CC1	9%	1%	22%	-35%	-11%	-33%[12.7 µM]
CCc1cccc(NS(=O)(=O)c2ccc3c(c2)N(C)CCO3)c1	3%	24µM*	-9%	?	32µM*	?
